Laboratory results reported in PubChem BioAssay (NCATS).
Records with an inconclusive call do not appear. Activity calls are given as the source filed them. Calls come from the whole dose curve; as a rule, active = well fitted inhibition curve with a large enough effect; inconclusive = small, poorly fitted or top-dose-only effect; inactive = flat fitted curve, though single readings scatter.

test system: CRL-7250; assay: qHTS assay to identify novel small-molecules to repurpose for Merkel cell carcinoma treatment (AID 1296009); conditions: MCC and control cell lines, CellTiter-Glo viability, 72 h; at 44.8 µM (top of the series) unless noted; note: nearly all actives have a fitted effect of over 60% in size
Summary of the method: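 Cells were incubated with compound for 72 hr at 37 degree celsius before CellTiter-Glo addition. Luminescence was normalized with no-cell wells as full cytotoxicity and DMSO as baseline.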

| Structure (SMILES) | outcome |
| --- | --- |
| CCCCCCCCCCC[C@@H](C[C@@H]1OC(=O)[C@H]1CCCCCC)OC(=O)[C@H](CC(C)C)NC=O | inactive |
| Cc1c(NC(C)C)c(=O)n(-c2ccccc2)n1C | inactive |
| NS(=O)(=O)c1cc(C(=O)NN2C[C@H]3[C@H]4CCC(C4)[C@H]3C2)ccc1Cl | inactive |
| CC[N+](C)(CC)CCOC(=O)C1c2ccccc2Oc2ccccc21 | inactive |
| Cc1ccccc1OCC(O)CO (configuration not stated) | inactive |
| O=C(O)c1c(O)c(-c2ccccc2)nc2ccccc12 | inactive |
| NS(=O)(=O)c1cc(Cl)c(Cl)c(S(N)(=O)=O)c1 | inactive |
| O=C(N[C@H](CO)[C@H](O)c1ccc([N+](=O)[O-])cc1)C(Cl)Cl | inactive |
| CC(C)(Sc1cc(C(C)(C)C)c(O)c(C(C)(C)C)c1)Sc1cc(C(C)(C)C)c(O)c(C(C)(C)C)c1 | inactive |
| CCCCCCCCCCOc1cc2c(=O)c(C(=O)OCC)c[nH]c2cc1OCC | inactive [at 4.96 µM] |
| Nc1cc(=O)[nH]c(N)n1 | inactive |
| Cc1cc2nc3c(=O)[nH]c(=O)nc-3n(C[C@H](O)[C@H](O)[C@H](O)CO)c2cc1C | inactive [at 17.4 µM] |
| OCc1ccc(Cl)cc1Cl | inactive |
| Cc1ccc(S(=O)(=O)NC(=O)NC2CCCCC2)cc1 | inactive |
| CC1COc2c(N3CCN(C)CC3)c(F)cc3c(=O)c(C(=O)O)cn1c23 (configuration not stated) | inactive |
| CC1(C)O[C@H]2CC(=O)OC[C@]23[C@H]2CC[C@@]4(C)[C@H](c5ccoc5)OC(=O)[C@H]5O[C@]54[C@]2(C)C(=O)C[C@@H]13 | inactive [at 17.4 µM] |
| Cc1ccc2ccc(Cl)cc2n1 | inactive |
| O=C(O)CSCC(=O)NC1CCSC1=O (configuration not stated) | inactive |
| Nc1ccn([C@@H]2O[C@H](CO)[C@@H](O)C2O)c(=O)n1 (some centres not stated) | inactive |

| Structure (SMILES) | outcome |
| --- | --- |
| NC(=O)NS(=O)(=O)c1ccc(Cl)cc1 | inactive |
| Nc1c[n+](N2CCOCC2)no1 | inactive |
| O=C(O)CCCC[C@@H]1SC[C@@H]2NC(=O)N[C@@H]21 | inactive |
| Oc1ccc(Cl)c2cccnc12 | inactive |
| CCC[C@@]1(CCc2ccccc2)CC(O)=C([C@H](CC)c2cccc(NS(=O)(=O)c3ccc(C(F)(F)F)cn3)c2)C(=O)O1 | inactive |
| CC1(COc2ccc(CC3SC(=O)NC3=O)cc2)CCCCC1 (configuration not stated) | inactive |
| CCC(C(=O)OCCN(CC)CC)c1ccccc1 (configuration not stated) | inactive |
| CN1N=C(C(N)=O)CCC1=O | inactive |
| O=C(O)c1cc(=O)[nH]c(=O)[nH]1 | inactive |
| CC(C(=O)O)c1ccc2c(c1)CC(=O)c1ccccc1S2 (configuration not stated) | inactive |
| COc1cc(O)cc(O)c1 | inactive |
| CC(C)OC(=O)OCOP(=O)(CO[C@H](C)Cn1cnc2c(N)ncnc21)OCOC(=O)OC(C)C | inactive |
| NCCCCCC(=O)O | inactive |
| CC(=O)Nc1ccc(/C=N/NC(N)=S)cc1 | inactive |
| N#CCC(=O)NN | inactive |
| CCOc1ncc(F)c(=O)[nH]1 | inactive |
| Cn1nnc2c(C(N)=O)ncn2c1=O | inactive |
| Nc1ncnc2nc[nH]c12 | inactive |
